Screens (PubChem)
Sampled rows, rich in hits. Any-hit rate of the full collection: about 19%.
Pf growth 48h – P. falciparum growth inhibition at 48 hours (one generation). P. falciparum luciferase growth in erythrocytes, 48 h. Potency, µM (doses to about 28.7 µM), inactives show at the top dose activity change, negative = inhibition, usual class: inhibitors. hit rate 5.9% among 310,000. AID 504832; note: potency is the fitted concentration of half-maximal effect; % is set by controls: 0 for no effect and ±100 for the full control effect
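Luciferase-expressing parasites in RBCs, 2% Hct / 0.1% parasitemia final; RPMI 1640 + 0.5% Albumax; 37 C, 5% CO2, one generation; luminescence read-out, lower signal = inhibition.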
Shiga toxin inh – blocks Shiga toxin action in Vero cells; AID 2315; hit rate 9.2% among 290,000; inhibition, % at 38.7 µM; Vero cells, Shiga toxin protein synthesis inhibition reporter; in the data active = inhibition mostly above about 28%, no sharp cut-off; inactive = mostly below about 43%; note: 0% is about no effect
Cycloheximide cs – affects cycloheximide protein synthesis inhibition readout, counter-screen; cell reporter, cycloheximide protein synthesis inhibition counterscreen; max response, %; hit rate 12% among 300,000; AID 2314; in the data active = max response mostly above about 13%, no sharp cut-off; inactive = mostly below about 14%; note: read at 38.3 µM for the half of the compounds with a filed dose; 0% is about no effect
Marburg entry inh – inhibitors of Marburg virus binding or cell entry; Potency, µM (highest dose often 37.8 µM), inactives show top-dose activity change, negative = inhibition, hits mostly inhibitors; hit rate 1.8% among 300,000; Marburg virus pseudotyped entry inhibition, cell reporter; calls by dose curve; tested in HEK293 cells; note: potency is the fitted concentration of half-maximal effect; % is set by controls: 0 for no effect and ±100 for the full control effect
Pf growth 96h – inhibits malaria parasite growth, 96 h; P. falciparum luciferase reporter growth, 96 h; AID 504834; hit rate 6.9% among 320,000; Potency, µM (series often up to 28.7 µM), for inactives: at the highest dose activity change, negative = inhibition, usual class: inhibitors; note: potency is the fitted concentration of half-maximal effect; % is set by controls: 0 for no effect and ±100 for the full control effect
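Luminescence readout: decreased luciferase signal marks inhibited growth of reporter-expressing P. falciparum in infected red cells (2% hematocrit, 0.05% parasitemia final), exposed to compound two generations (96 h, 37 C, 5% CO2).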
Lassa entry inh – inhibitors of Lassa virus binding or cell entry; Lassa virus pseudotype entry inhibition, cell reporter; Potency, µM (titrated, usually from 37.9 µM), inactives show at the highest dose activity change, negative = inhibition, most hits filed as inhibitors; hit rate 1.2% among 300,000; calls by dose curve; tested in HEK293 cells; note: potency is the fitted concentration of half-maximal effect; % is set by controls: 0 for no effect and ±100 for the full control effect; nearly all actives have a fitted effect of over 50% in size
The depositor's hits bear a star; i = inactive; ? = inconclusive; · = not tested or not shown; [ ] = another dose, or the depositor's remark. Unless noted, calls come from the whole dose curve; as a rule, active = well fitted inhibition curve with a large enough effect; inconclusive = small, poorly fitted or top-dose-only effect, or another doubt; inactive = no such curve, though single readings can be large or run the other way.

SMILES	Pf growth 48h	Shiga toxin inh	Cycloheximide cs	Marburg entry inh	Pf growth 96h	Lassa entry inh
O=C(COC(=O)c1ccccc1Br)NCCC1=CCCCC1	52.4%	74.6*	28.7*	9.4%[46.1 µM]	21.2%	14.5%
C=C(C)Cn1c(SCC(=O)c2ccc(Br)cc2)nc2sc3c(c2c1=O)CCCC3	·	·	·	·	·	15.9%[46.1 µM]
Cc1cccc(Oc2ccc(Cl)cc2N)c1	33.7%	89.0*	33.8*	?	27.9%	22.4%[46.1 µM]
COc1ccccc1CNC(=O)c1oc2ccc3c(c2c1C)C(=O)CC(C)(C)O3	·	·	·	-15.1%[46.1 µM]	·	·
CCOc1ccc(NC(=O)Nc2ccon2)cc1	115.0%	57.5*	38.6*	·	18.7%	·
CC(=O)c1c(C)[nH]c(C(=O)NCCc2ccccc2)c1C	20.6%	104.2*	36.4*	?	i	?
CCN1CCN(c2ccc(S(=O)(=O)N3CCCCC3)cc2NC(=O)/C=C/c2ccc(F)cc2)CC1	10.4µM*	·	·	?	?	-15.2%[46.1 µM]
Cc1ccc(S(=O)(=O)N2CCN=C2SC(C)c2ccccc2)cc1 (stereo not given)	-4.3%	-5.3	7.7	-2.4%	?	?
CCOC(=O)c1cnc2c(C#N)cnn2c1N	25.4%	2.4	-1.3	20.6%[46.1 µM]	-11.1%	·
Cc1ccc(NC(=O)Nc2ccc3c(c2)nnn3C)cc1C	119.0%	26.9	9.1	13.6%[46.1 µM]	?	5.9%[46.1 µM]
CN(Cc1cnccn1)C(=O)C1CCC(=O)N(CCc2ccccc2)C1 (stereo not given)	-7.3%	-4.8	-2.9	·	?	·
COc1ccc(-n2c(-c3ccccc3)c[n+]3c2CCC3)cc1	?	-5.6	-3.1	?	?	?
Cc1noc(C)c1CSc1nc2sc3c(c2c(=O)n1C)CCCC3	·	-11.5	-3.9	?	1.65µM*	5.2%
Cc1nc(-c2cc(-c3nc(-c4ccc(C(F)(F)F)cc4)no3)no2)cs1	0.657µM*	11.0	8.8	9.8%	3.0%	0.7%
Cc1c(Cl)c([N+](=O)[O-])nn1Cc1ccc(C(=O)NN)o1	11.9%	27.7	10.3	·	-4.1%	·
N#CCSc1nc2c(cc1C#N)CCCC2	47.0%	57.2	30.4*	?	·	8.1%
CC(C)(C)OC(=O)N1CCC(NC(=O)c2nc[nH]c2C(=O)NC2CCN(C(=O)OC(C)(C)C)CC2)CC1	3.7µM*	·	·	·	3.7µM*	·
Cc1c(NC(=O)Nc2ccc3c(c2)OCO3)cccc1[N+](=O)[O-]	65.2%	76.5*	42.1*	?	0.2%	-16.9%[46.1 µM]
OCCCNc1ncnc2c1[nH]c1ccccc12	14.6%	13.0	6.1	?	-17.2%	-3.2%[46.1 µM]
CCOc1ccc(-n2ccn3c(CC(C)CC(=O)O)nnc3c2=O)cc1 (stereo not given)	·	·	·	?	·	14.1%[46.1 µM]
CC1CN(S(=O)(=O)c2cccc(C(=O)N(Cc3nnc(-c4ccccc4Cl)o3)C3CC3)c2)CC(C)O1 (stereo not given)	?	·	·	?	11.7µM*	3.4%
CCCOc1cccc(C(=O)NCCNC(=O)c2ccc(C)nc2)c1	-11.5%	12.4	-2.3	9.4%[46.1 µM]	-3.8%	1.1%[46.1 µM]
CCOC(=O)C(=Cc1ccccc1)C(=O)OCC	·	-21.0	-10.1	·	·	·
NC(=S)N/N=C/c1coc2ccc(Br)cc2c1=O	4.9%	-6.5	-3.0	-0.2%[46.1 µM]	25.7%	14.3%[46.1 µM]
CCCOCc1ccc(O)c2ncccc12	11.7µM*	17.3	1.2	?	4.65µM*	?
SMILES	Pf growth 48h	Shiga toxin inh	Cycloheximide cs	Marburg entry inh	Pf growth 96h	Lassa entry inh
O=C(COc1ccccc1)Nc1nc2cc3c(cc2s1)OCCO3	33.0%	19.1	28.4*	·	75.2%	·
Cc1ccc(-c2nn3c(C)nnc3c3ccccc23)cc1S(=O)(=O)NCc1ccccc1	?	-6.8	-2.5	?	8.28µM*	-12.2%
COc1ccc(OC)c(N/C=C/C(=O)c2ccccc2)c1	?	-36.7	-3.5	1µM*	?	?
O=C(Nc1ccc(-c2nc3ccccc3o2)c(O)c1)c1ccccc1	·	·	·	·	·	-23.9%[46.1 µM]
COC(=O)C(=O)C/C(=N/Nc1ncnc2ccccc12)c1ccc(Cl)cc1	14.5%	86.1*	27.0*	?	?	-29.1%
O=S(=O)(NCC1COc2ccccc2O1)c1ccc2ccccc2c1 (stereo not given)	-15.9%	-14.1	0.3	4.2%	12.0%	1.6%
c1ccc(-c2cc(-c3ccccc3)c3c(n2)-c2ccccc2OC3)cc1	·	·	·	-26.4%[46.1 µM]	·	-1.0%[46.1 µM]
Cc1ccc2nc(-c3ccc(NC(=O)C4CCCO4)cc3)[nH]c2c1 (stereo not given)	·	44.1	55.2*	?	-74.0%	8.2µM*
Cc1c(Cl)cccc1NC(=O)Nc1ccc(C(N)=O)cc1	-11.8%	23.4	18.5	-16.4%[46.1 µM]	5.5%	-10.6%
O=C(Nc1cccc(-c2nc3ccccc3s2)c1)c1cc(-n2cnnc2)ccc1Cl	16.5%	58.2	29.5*	·	0.0%	·
O=C(/C=C/c1ccccc1)NC(=S)NNC(=O)Cc1cccs1	-69.5%	13.3	9.1	?	2.7%	?
COc1ccc(NC(=S)NCc2ccccc2Cl)c(OC)c1	?	4.7	4.0	?	169.7%	?
COc1ccc(N(CC(=O)NCc2ccco2)S(=O)(=O)c2ccccc2)cc1	-10.5%	25.9	14.9	-9.0%[46.1 µM]	6.57µM*	·
Cc1ccccc1C(=O)OCn1nnc2ccccc2c1=O	-1.4%	-10.6	-2.0	-3.5%	8.28µM*	0.7%
COC(=O)c1ccc(C2/C(=C(\O)c3cccc(OC)c3)C(=O)C(=O)N2CCCN2CCOCC2)cc1 (stereo not given)	-1.2%	-7.0	16.0	-2.1%	6.7%	13.7%
Cc1occc1C(=O)NCCCc1ccccc1	35.3%	117.3	25.4*	?	·	?
CN(C)c1nc(SCC(=O)Nc2ccccc2)nc(N2CCOCC2)n1	-18.5%	-9.4	-0.7	1.1%[46.1 µM]	?	-2.2%
Cc1cc(NC(=O)CCC(=O)N(Cc2ccco2)C(C)(C)C(=O)NC2CCCCC2)no1	?	8.1	-5.3	-6.3%[46.1 µM]	-5.9%	0.1%
Cc1ccc(S(=O)(=O)Cc2ccc(C(=O)NCc3cccs3)o2)cc1	·	2.3	3.0	-4.5%[46.1 µM]	3.7µM*	?
CC1CCCC/C1=N\NS(=O)(=O)c1ccc(Br)cc1 (stereo not given)	·	-1.2	9.5	20.9%[46.1 µM]	?	?
COc1cc(Cl)c(C)cc1NC(=O)CSCc1nc(-c2ccc(OC)c(OC)c2)no1	·	·	·	·	·	-14.5%[46.1 µM]
CN(C)CCNC(=O)C(=O)C1C(=O)Nc2ccccc21 (stereo not given)	7.8%	-5.5	-1.9	·	10.4%	·
